Records with an inconclusive call do not appear. Entries that show only a call come without a potency. Calls of active or inactive are those of the source. Calls follow the shape of the dose curve; as a rule, active = well fitted cell-killing curve with a large enough effect in the repeat runs; inconclusive = weak or mixed curves, or effect the other way; inactive = no such curve, though single readings can be large or run the other way.

The experiment in a line: qHTS assay to identify small molecule agonists of the farnesoid-X-receptor (FXR) signaling pathway - cell viability counter screen (AID 743218). Also: nearly all actives have a fitted effect of over 45% in size. Particulars: FXR-bla HEK293T viability, CellTiter-Glo luminescence, 16 h; series mostly up to 62.6 µM; viability change, negative = cytotoxic: at the top concentration. The text has this: U.S. Tox21 Program National Center for Advancing Translational Sciences [NCATS] NIH Chemical Genomics Center [NCGC] U.S. Environmental Protection Agency [EPA] National Institutes of Environmental Health Sciences [NIEHS] National Toxicology Program [NTP] U.S. Food and Drug Administration [FDA] Tox21 Assay Overview: The farnesoid-X-receptor (FXR), a nuclear hormone receptor, is highly expressed in liver, intestine, kidney and adrenal cortex. Natural ligands of FXR are the bile acids (Cholic acid, Chenodeoxy cholic acid etc). FXR is an important regulator of diverse metabolic pathways, including the bile acid homeostasis, lipid and glucose metabolisms. FXR regulates the expression of target genes by binding either as a monomer or as a heterodimer with the retinoid X receptor (RXR). Numerous studies have reported that FXR exerts protective function during cholestasis, diabetes, liver regeneration, and cancer. To identify compounds that activate FXR signaling, GeneBLAzer FXR-UAS-bla HEK 293T cell line (Invitrogen, Carlsbad, CA) containing a beta-lactamase reporter gene under the control of a UAS response element was used to screen the Tox21 10K compound library. The cytotoxicity of the Tox21 compound library against the FXR-bla cell line was tested in parallel by measuring the cell viability using CellTiter-Glo assay in the same wells.
Tox21 Assay Protocol Summary: FXR-bla cells were dispensed at 5000 cells/5uL/well in 1536-well black wall/clear bottom plates using a Multidrop Combi (Thermo Fisher Scientific, Waltham, MA) dispenser. After the assay plates were incubated at 37 C and 5% CO2 for 5 h, 23 nL of compounds dissolved in DMSO, positive controls or DMSO only was transferred to the assay plate by a Pintool station (Kalypsys, San Diego, CA). The assay plates were incubated at 37C for 16 h. After 1 uL of LiveBLAzerTM B/G FRET substrate was added using a Bioraptr Flying Reagent Dispenser (FRD) workstation (Beckman Coulter, Indianapolis, IN), the plates were incubated at room temperature for 2 h, and fluorescence intensity was measured by an Envision plate reader (PerkinElmer, Shelton, CT). For cell viability readout that measures cytotoxicity, 4uL/well of CellTiter-Glo reagent was added into the assay plates using a Bioraptr FRD. After 30 min incubation at room temperature, the luminescence intensity in the plates was measured using a ViewLux plate reader (PerkinElmer).
Consider `CCN1CCCC1=O`, for which the Potency result is “inactive”.

With `CCn1cc(C(=O)O)c(=O)c2ccc(C)nc21`, the Potency entry is “inactive”.

For `CN/C(=C\[N+](=O)[O-])NCCSCc1ccc(CN(C)C)o1`, the Potency result is “inactive”.

On to `C=C(C)C(N)=O`, for which the “viability change, negative = cytotoxic” value is -6.34% (inactive).

In the case of `Cc1ccc(O)c(-n2nc3ccccc3n2)c1`, the Potency result was “inactive”.

Take `CC1(C)O[C@@H]2[C@@H](CO[C@@]3(COS(N)(=O)=O)OC(C)(C)O[C@@H]23)O1`: the Potency result was “inactive”.

Regarding `COc1cc(C=O)ccc1O`, the Potency result was “inactive”.

Take `C=CC(=O)NC(C)(C)CS(=O)(=O)O`: the Potency entry was “inactive”.

In the case of `C1CNCCN1`, the Potency entry is “inactive”.

Consider `CC(C)CC(C)CC(O)CC(C)C` (stereo not given), for which the “viability change, negative = cytotoxic” value is 6.56% [at 81.1 µM] (inactive).

As for `COc1ccccc1O`, the “viability change, negative = cytotoxic” value is 16.8% [at 81.1 µM] (inactive).

Consider `C#C[C@]1(O)CC[C@H]2[C@@H]3CCc4cc(O)ccc4[C@H]3CC[C@@]21C`, for which the Potency result was “inactive”.

Regarding `N[C@@H](Cc1c[nH]c2ccc(O)cc12)C(=O)O`, the “viability change, negative = cytotoxic” value was 2.64% (inactive).

As to `CCCCCCCCCCCCCCCCCC(=O)OCC(O)CO` (stereo not given), the Potency entry was “inactive”.

As for `O=C(OCc1ccccc1)c1ccccc1`, the Potency result is “inactive”.

In the case of `CN(C)Cc1cc(CN(C)C)c(O)c(CN(C)C)c1`, the Potency result was “inactive”.

Regarding `CC(=O)CCC(C)C`, the Potency entry is “inactive”.

As to `O=c1cc[nH]c(=O)[nH]1`, the Potency entry was “inactive”.

In the case of `CC(=O)OC/C=C(C)/C=C/C=C(C)/C=C/C1=C(C)CCCC1(C)C`, the Potency result is “inactive”.

`CCCCCCCC(=O)OCC(O)CO` (stereo not given): the Potency result is “inactive”.

On to `CCN(CC)CCOC(=O)c1ccc(N)cc1`, for which the Potency entry is “inactive”.

As to `CC(=O)c1ccc(S(=O)(=O)NC(=O)NC2CCCCC2)cc1`, the Potency result was “inactive”.

As for `CC(=O)Oc1ccccc1C(=O)O`, the Potency entry is “inactive”.

On to `CCc1cc(C(N)=S)ccn1`, for which the Potency entry is “inactive”.

For `Cc1cccc(C)c1O`, the Potency result is “inactive”.

On to `NC(=O)OCC(COC(N)=O)c1ccccc1`, for which the Potency entry was “inactive”.

For the molecule `Oc1cccc(O)c1`, the Potency result was “inactive”.

As for `C[C@]12C=CC(=O)C=C1CC[C@@H]1[C@@H]2C(=O)C[C@@]2(C)[C@H]1CC[C@]2(O)C(=O)CO`, the Potency result is “inactive”.

In the case of `O=C(O)Cc1cccc2ccccc12`, the Potency result was “inactive”.

Consider `CCCCCCCCCCCCCC(=O)OC(C)C`, for which the Potency entry is “inactive”.

Consider `CCCCC/C(C=O)=C\c1ccccc1`, for which the Potency entry was “inactive”.

For `CC1=C(/C=C/C(C)=C/C=C/C(C)=C/C(=O)O)C(C)(C)CCC1`, the “viability change, negative = cytotoxic” value is -23.7% (inactive).

Turning to `CC(C)=CCC/C(C)=C/CO`, the Potency entry was “inactive”.

Turning to `COc1cc(O)c(C(=O)c2ccccc2)cc1S(=O)(=O)O`, the Potency result was “inactive”.

`CC1=NN(c2ccccc2)C(=O)C1`: the Potency result was “inactive”.

For the molecule `Cc1cccc2ccccc12`, the Potency result is “inactive”.

As for `CN(C)C=O`, the Potency entry is “inactive”.

As to `O=C(O)CN(CC(=O)O)CC(=O)O`, the “viability change, negative = cytotoxic” value was 16.4% (inactive).

In the case of `CCCCOCCOCCOC(C)=O`, the Potency entry is “inactive”.

For the molecule `OC[C@@H](O)[C@@H](O)[C@H](O)[C@H](O)CO`, the Potency result was “inactive”.

Values taken from PubChem BioAssay (Tox21).
